In all, about 33,000 sequences were measured (“e-score”: median about -0.05, highest 2% from about 0.38 on). For the sample, the highest values were picked, then their nearest neighbours and some sequences at random.
target: T1, SIX1-Q177R homeodomain (human, UniProt Q15475 108-198, Q177R); assay: universal protein binding microarray; Universal all-10-mer PBM (8x60K, AMADID 030236), 300 nM GST-tagged protein, Alexa Fluor 488 anti-GST; buffer, salt, pH and temperature not stated (as in Berger); high values mean tight binding; details: protein: ivt; tags: N-terminal GST; dsDNA, one strand shown
T1 sequence: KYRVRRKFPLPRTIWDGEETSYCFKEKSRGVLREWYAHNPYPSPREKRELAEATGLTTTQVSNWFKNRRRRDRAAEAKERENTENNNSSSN
Method in brief: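 Binding of GST-tagged homeodomains is given as 8-mer E-scores from the Universal PBM Analysis Suite. The proteins were produced by in vitro transcription/translation, quantified by anti-GST western blot against a recombinant GST standard curve, and applied in duplicate at 300 nM final concentration to universal 'all 10-mer' protein binding microarrays (8×60K format).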

Row | Sequence | binding signal
1 | CGCAACAC | 0.366 ± 0.00704 E-score
2 | ACCCCTTG | 0.237 ± 0.00827 E-score
3 | AATGATAC | 0.212 ± 0.0688 E-score
4 | AGAGTATC | 0.238 ± 0.0465 E-score
5 | CGCACACG | 0.24 ± 0.0245 E-score
6 | ACACCTGT | 0.46033 ± 0.000212 E-score
7 | GCGTGTTA | 0.387 ± 0.0267 E-score
8 | CAGGGTGG | 0.161 ± 0.0171 E-score
9 | CCCGATCC | 0.2392 ± 0.00171 E-score
10 | ACGTACCC | 0.202 ± 0.00673 E-score
11 | AACCGTGT | 0.3792 ± 0.0033 E-score
12 | CACCTTAG | 0.286 ± 0.00858 E-score
13 | CCCCTCAG | 0.251 ± 0.0116 E-score
14 | CGTACACG | 0.405 ± 0.0112 E-score
15 | TACGGACA | 0.168 ± 0.019 E-score
16 | ACTAGCAC | 0.194 ± 0.00984 E-score
17 | ATACACCC | 0.46 ± 0.00688 E-score
18 | CACACCGG | 0.418 ± 0.0186 E-score
19 | GACACCCC | 0.487 ± 0.00971 E-score
20 | CTTGTGTC | 0.168 ± 0.0605 E-score
21 | AATCGTGT | 0.369 ± 0.0106 E-score
22 | TATACCCA | 0.192 ± 0.0317 E-score

Row | Sequence | binding signal
23 | ACGGTGCA | 0.2931 ± 0.00041 E-score
24 | ATAGGGGG | 0.259 ± 0.00343 E-score
25 | GGGTGCAC | 0.28 ± 0.022 E-score
26 | CACTAGCC | 0.177 ± 0.031 E-score
27 | GTTCCGTA | 0.188 ± 0.0176 E-score
28 | AAGGTGTA | 0.461 ± 0.0153 E-score
29 | ACACCGCG | 0.4808 ± 0.00187 E-score
30 | GAAGGACA | 0.176 ± 0.0303 E-score
31 | ACCCCGCA | 0.259 ± 0.0114 E-score
32 | CACCTATA | 0.301 ± 0.00719 E-score
33 | CTAGACCC | 0.184 ± 0.00755 E-score
34 | AATACCCT | 0.171 ± 0.00453 E-score
35 | ATGAACCC | 0.198 ± 0.0247 E-score
36 | CCCAATAC | 0.17 ± 0.00354 E-score
37 | CACACTAG | 0.25 ± 0.0068 E-score
38 | CGCCGCAC | 0.151 ± 0.00857 E-score
39 | AAAGGGTG | 0.317 ± 0.00321 E-score
40 | ACCATACA | 0.3199 ± 0.00166 E-score
41 | ACTTCTTA | 0.183 ± 0.0236 E-score
42 | ACCCTCCG | 0.271 ± 0.0147 E-score
43 | TACACGCA | 0.406 ± 0.0157 E-score
44 | GGTGTCGA | 0.4869 ± 0.00312 E-score

Row | Sequence | binding signal
45 | CCGTGATC | 0.165 ± 0.0407 E-score
46 | CCCTAACA | 0.181 ± 0.028 E-score
47 | ACCCAAGT | 0.157 ± 0.00998 E-score
48 | AACCCGGA | 0.201 ± 0.0406 E-score
49 | GGCACCGA | 0.175 ± 0.0275 E-score
50 | CTTGACCC | 0.201 ± 0.00951 E-score
51 | ACCGACTC | 0.204 ± 0.0477 E-score
52 | TATATATA | 0.181 ± 0.042 E-score
53 | GGGGGTCA | 0.313 ± 0.0364 E-score
54 | ACCATGGG | 0.162 ± 0.0492 E-score
55 | ACTAGGAG | 0.219 ± 0.0299 E-score
56 | CCCGCTGA | 0.159 ± 0.0401 E-score
57 | CGTGTGTC | 0.289 ± 0.0336 E-score
58 | CGGAGTTA | 0.253 ± 0.0116 E-score
59 | CCCGTCTC | 0.239 ± 0.00285 E-score
60 | GATCAACA | 0.206 ± 0.00474 E-score
61 | GGGTTATA | 0.2303 ± 0.000672 E-score
62 | GATCCACA | 0.157 ± 0.00291 E-score
63 | CACACGGA | 0.253 ± 0.0652 E-score
64 | CCCACACG | 0.2877 ± 0.0011 E-score
65 | ACCCGATA | 0.237 ± 0.00872 E-score
66 | CCCCTCAC | 0.203 ± 0.0371 E-score

Row | Sequence | binding signal
67 | CACATTTC | 0.186 ± 0.0176 E-score
68 | CCGGATCA | 0.176 ± 0.0156 E-score
69 | CACGTGCA | 0.218 ± 0.0109 E-score
70 | AATGATCC | 0.17 ± 0.0375 E-score
71 | ACGTGTCT | 0.337 ± 0.00126 E-score
72 | ATCCCCAC | 0.211 ± 0.0453 E-score
73 | AGTGTAGG | 0.411 ± 0.00742 E-score
74 | CACGTGTC | 0.398 ± 0.00923 E-score
75 | ACACCTAG | 0.4448 ± 0.00199 E-score
76 | ATGACACG | 0.4485 ± 0.00163 E-score
77 | GCGCACAC | 0.289 ± 0.0303 E-score
78 | AGGCACAC | 0.203 ± 0.0019 E-score
79 | CGCTCTAC | 0.157 ± 0.026 E-score
80 | ACACTGAC | 0.381 ± 0.0072 E-score
81 | AGAGCACC | 0.202 ± 0.0183 E-score
82 | GAACACCC | 0.4707 ± 0.00185 E-score
83 | ACGAGGTG | 0.251 ± 0.0125 E-score
84 | AACACGAA | 0.305 ± 0.0107 E-score
85 | CACCGAAG | 0.283 ± 0.0113 E-score
86 | GGTCCGTA | 0.189 ± 0.0444 E-score

From article PMC10668032, “Altered binding affinity of SIX1-Q177R correlates with enhanced WNT5A and WNT pathway effector expression in Wilms tumor”
